Among the data in PubChem BioAssay (NCATS) are Potency and max response values, retold here.

Test [1] deals with SC27B. The test is described as follows: qHTS profiling for inhibitors of Plasmodium falciparum proliferation (AID 504749). The note with it: P. falciparum in erythrocytes, SYBR Green DNA, 72 h; series mostly up to 28.7 µM. In a few lines:
(§1)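 SYBR Green fluorescence (ex 485 nm, em 535 nm) reports parasite DNA after 72 h compound exposure of infected red cells at 0.3% parasitemia, 2.5% hematocrit; signal normalized to 0.29 uM artemisinin and vehicle wells.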

Test [2] deals with TAB109. The description is as above. Conditions: P. falciparum in erythrocytes, SYBR Green DNA, 72 h; series mostly up to 28.7 µM. The procedure, abridged: as §1
The test system of test [3] is TAB113. The description is as above. Conditions: P. falciparum in erythrocytes, SYBR Green DNA, 72 h; series mostly up to 28.7 µM. In a few lines:
as §1

Test [4] relates to TAB165. Described as above. The note with it: P. falciparum in erythrocytes, SYBR Green DNA, 72 h; series mostly up to 28.7 µM. In a few lines:
as §1

In test [5] the test system is W2. The description is as above. Conditions: P. falciparum in erythrocytes, SYBR Green DNA, 72 h; series mostly up to 28.7 µM. The procedure, abridged:
as §1

In test [6] the test system is KB-3-1. The test is described as follows: Cytotoxic Profiling of Annotated Libraries Using Quantitative High-Throughput Screening (AID 1296008). As to max response: % is scaled to controls: 0 for no effect and ±100 for the full control effect. The note with it: Five cell lines viability, CellTiter-Glo ATP luminescence, 48-72 h; max response: stronger effect = lower value. The procedure, abridged:
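Cells exposed to compounds for 48 or 72 hr at 37 degrees Celsius. Viability read as ATP-coupled luminescence with CellTiter-Glo after 10 min at room temperature.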

Records with an inconclusive call do not appear. Unmarked numbers belong to inactive results. The source made the active and inactive calls. Calls follow the shape of the dose curve; as a rule, active = well fitted inhibition curve with a large enough effect; inconclusive = small, poorly fitted or top-dose-only effect; inactive = flat fitted curve, though single readings scatter.
Also: nearly all actives have a fitted effect of over 60% in size.
Potency is read from the fitted curve at half-maximal effect.

`C[C@]12CCC(=O)C=C1CC[C@@H]1[C@@H]2[C@@H](O)C[C@@]2(C)[C@H]1CC[C@]2(O)C(=O)COP(=O)(O)O`: the Potency result in test [1], in test [2], in test [3], in test [4] and in test [5] was “inactive” in each case. Moreover, the max response in test [6] was 13.4%.
Turning to `COC(C(=O)C(O)C(C)O)C1Cc2cc3cc(OC4CC(OC5CC(O)C(O)C(C)O5)C(O)C(C)O4)c(C)c(O)c3c(O)c2C(=O)C1OC1CC(OC2CC(OC3CC(C)(O)C(O)C(C)O3)C(O)C(C)O2)C(O)C(C)O1` (stereo not given), the Potency in test [1] is 0.178 µM (active); in test [2], 0.158 µM (active); in test [3], 0.141 µM (active); in test [4], 0.141 µM (active); in test [5], 0.426 µM (active); in test [6], 1.46 µM (active).
Regarding `CC1=C(/C=C/C(C)=C/C=C/C(C)=C/C=C/C=C(C)/C=C/C=C(C)/C=C/C2=C(C)CCCC2(C)C)C(C)(C)CCC1`, the Potency entry in test [1], in test [2], in test [3], in test [4] and in test [5] was “inactive” in each case. For the same compound, in test [6], the max response is -7.35%.
For `O=S(=O)(O)O`, the Potency result in test [1], in test [2], in test [3], in test [4] and in test [5] was “inactive” in each case. Also, the max response in test [6] is 5.37%.
With `CCCCC(=O)O[C@]1(C(=O)CO)[C@H](C)C[C@H]2[C@@H]3CCC4=CC(=O)C=C[C@]4(C)[C@@]3(F)[C@@H](O)C[C@@]21C`, the Potency entry in test [1] and in test [3] was “inactive” each time. Also, the Potency in test [5] is 13.5 µM (active). The max response in test [6] is 32.2%.
For `CC(C(=O)O)c1ccc(N2Cc3ccccc3C2=O)cc1` (stereo not given), the Potency entry in test [1], in test [2], in test [3], in test [4] and in test [5] was “inactive” throughout. The max response in test [6] is -24.5%.
Regarding `CCN(CC)CCOc1ccc(-c2nc3cc(Cl)ccc3s2)cc1`, the Potency entry in test [1] was “inactive”.
As to `CC(=O)Oc1cc(C)c(OC(C)=O)c2ccccc12`, the Potency in test [4] is 12.6 µM (active); in test [5], 5.36 µM (active). Moreover, in test [6], the max response is 4.15%.
Consider `O=CCCCC=O`, for which the Potency entry in test [1], in test [2] and in test [3] was “inactive” in each case. In addition, the Potency in test [5] is 13.5 µM (active). Also, the max response in test [6] was -2.08%.
Take `CC1=CCC(C(C)(C)O)CC1` (stereo not given): the Potency result in test [1], in test [2], in test [3], in test [4] and in test [5] was “inactive” each time. Further, the max response in test [6] is 6.57%.
Regarding `CCCCCCCC(=O)O`, the Potency result in test [1], in test [2], in test [3], in test [4] and in test [5] was “inactive” in each case. Moreover, the max response in test [6] is -16.7%.
In the case of `CN=C(NC#N)Nc1ccc(C2=NNC(=O)C[C@@H]2C)cc1`, the Potency result in test [1], in test [2], in test [3] and in test [4] was “inactive” each time.
Take `CCCCCCCCCCCCCC[n+]1ccc(C)cc1`: the Potency in test [1] is 3.98 µM (active); in test [2] it was 2.24 µM (active); in test [3] it was 3.98 µM (active); in test [4], 3.98 µM (active); in test [5] it was 1.69 µM (active); in test [6], 18.4 µM (active).
`COC(=O)[C@H]1[C@H]2CC3c4[nH]c5ccccc5c4CCN3C[C@@H]2CC[C@@H]1O` (stereo not given in full): the Potency entry in test [1], in test [2], in test [3] and in test [4] was “inactive” each time.
Take `O=C(O)c1cc(=O)c2c3nc4ccccc4oc-3cc(=O)c2[nH]1`: the Potency result in test [3] was “inactive”. Besides, the max response in test [6] is -4.67%.
With `COCC(=O)Nc1cc(Sc2ccccc2)ccc1N=C(NC(=O)OC)NC(=O)OC`, the Potency entry in test [1], in test [2], in test [3] and in test [4] was “inactive” each time.
In the case of `CO[C@H]1C[C@@H]2CC[C@@H](C)[C@@](O)(O2)C(=O)C(=O)N2CCCC[C@H]2C(=O)O[C@H]([C@H](C)C[C@@H]2CC[C@@H](OCCO)[C@H](OC)C2)CC(=O)[C@H](C)/C=C(\C)[C@@H](O)[C@@H](OC)C(=O)[C@H](C)C[C@H](C)/C=C/C=C/C=C/1C`, the Potency in test [1] is 1.41 µM (active); in test [2], 1.78 µM (active); in test [3], 1.12 µM (active); in test [4], 1.12 µM (active); in test [5] it was 0.757 µM (active). The max response in test [6] was -27.1%.
As for `Nc1c(N=Nc2ccc(-c3ccc(N=Nc4cc(S(=O)(=O)O)c5ccccc5c4N)cc3)cc2)cc(S(=O)(=O)O)c2ccccc12`, the Potency entry in test [1], in test [2], in test [3], in test [4] and in test [5] was “inactive” in each case. Besides, in test [6], the max response was -9%.
Take `CCC(=O)NCCC1CCc2ccc3c(c21)CCO3` (stereo not given): the Potency entry in test [1], in test [2], in test [3], in test [4] and in test [5] was “inactive” throughout. For the same compound, in test [6], the max response was -7.29%.
With `CCCCCCCCCCCC[n+]1ccc2ccccc2c1`, the Potency is 1.41 µM (active) in test [1]; 0.631 µM (active) in test [2]; 1 µM (active) in test [3]; 0.891 µM (active) in test [4]; 0.301 µM (active) in test [5]; 14.6 µM (active) in test [6].
On to `CCCCCC(CC)COC(=O)CC(C(=O)OCC(CC)CCCC)S(=O)(=O)O` (stereo not given), for which the Potency entry in test [1], in test [2], in test [3] and in test [4] was “inactive” in each case.
In the case of `CO[C@H](C(=O)[C@@H](O)[C@@H](C)O)C1Cc2cc3cc(O[C@H]4C[C@@H](O[C@H]5C[C@@H](O)[C@H](O)[C@@H](C)O5)[C@@H](O)[C@@H](C)O4)c(C)c(O)c3c(O)c2C(=O)[C@H]1O[C@H]1C[C@@H](O[C@H]2C[C@@H](O[C@H]3C[C@](C)(O)[C@H](O)[C@@H](C)O3)[C@H](O)[C@@H](C)O2)[C@H](O)[C@@H](C)O1` (stereo not given in full), the Potency in test [1] is 0.126 µM (active); in test [2], 0.141 µM (active); in test [3], 0.0891 µM (active); in test [4], 0.126 µM (active); in test [5], 0.169 µM (active); in test [6], 1.16 µM (active).
In the case of `COC(F)(F)C(Cl)Cl`, the Potency result in test [1], in test [2], in test [3], in test [4] and in test [5] was “inactive” throughout.
For the compound `CCOC(C)=O`, the Potency entry in test [1], in test [2], in test [3], in test [4] and in test [5] was “inactive” throughout.
For `Cc1ccccc1`, the Potency result in test [1], in test [2], in test [3], in test [4] and in test [5] was “inactive” throughout.
Regarding `CCCC(=O)O[C@]1(C(=O)CCl)[C@H](C)C[C@@H]2[C@H]3CCC4=CC(=O)C=C[C@]4(C)[C@@]3(F)C(=O)C[C@@]21C`, the Potency in test [1] was 2.82 µM (active); in test [2], 3.16 µM (active); in test [3], 2.51 µM (active); in test [4], 2 µM (active); in test [5], 1.51 µM (active).
As for `COc1cc(-c2ccc(-[n+]3nc(-c4ccccc4)nn3-c3ccc([N+](=O)[O-])cc3)c(OC)c2)ccc1-[n+]1nc(-c2ccccc2)nn1-c1ccc([N+](=O)[O-])cc1`, in test [5], the Potency is 12 µM (active).
Consider `CCN(CC)Cc1cc(Nc2ccnc3cc(Cl)ccc23)ccc1O`, for which the Potency in test [1] is 0.0708 µM (active); in test [2], 0.0501 µM (active); in test [3], 0.0794 µM (active); in test [4], 0.0447 µM (active); in test [5], 0.051 µM (active).
`CC(C)=O`: the Potency result in test [1], in test [2], in test [3], in test [4] and in test [5] was “inactive” in each case.
